Assay results from PubChem BioAssay (NCATS).
Inconclusive results are not listed. The source made the active and inactive calls. Calls come from the whole dose curve; as a rule, active = well fitted curve in the direction sought with a large enough effect; inconclusive = small, poorly fitted or top-dose-only effect, or another doubt; inactive = no such curve, though single readings can be large; an effect the other way counts as inactive or inconclusive.

Experiments:
[1] = qHTS of pediatric cancer cell lines to identify multiple opportunities for drug repurposing: Primary screen for TC32 cells (AID 1347089); note: nearly all actives have a fitted effect of over 60% in size; note: potency is the fitted concentration of half-maximal effect
Summary of the method: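 Measured quantity: luminescence from CellTiter-Glo, reflecting metabolically active TC32 cells following 48 h of compound. Curves came straight from multi-point titrations, with 8 or 11 points in primary and 11 in confirmatory screening.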

[2] = qHTS of pediatric cancer cell lines to identify multiple opportunities for drug repurposing: Primary screen for DAOY cells (AID 1347090); note: nearly all actives have a fitted effect of over 55% in size; note: potency is the fitted concentration of half-maximal effect
Summary of the method: (§1)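 Viability measured as metabolically active cells via CellTiter-Glo luminescence following 48 hours of compound exposure, 11-point dilutions in confirmatory testing. 500-1,000 cells/well plated 5 hours before dosing; controls were DMSO and 2.3 µM bortezomib.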

[3] = qHTS of pediatric cancer cell lines to identify multiple opportunities for drug repurposing: Primary screen for SJ-GBM2 cells (AID 1347091); note: potency is the fitted concentration of half-maximal effect
Summary of the method: as §1

[4] = qHTS of pediatric cancer cell lines to identify multiple opportunities for drug repurposing: Primary screen for A673 cells (AID 1347092); note: nearly all actives have a fitted effect of over 45% in size; note: potency is the fitted concentration of half-maximal effect
Summary of the method: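 Cells are plated, rested 5 h, dosed by pintool, incubated 48 h, then lysed with CellTiter-Glo and read by luminescence. DMSO is the neutral control; bortezomib at 2.3 uM final is the positive control.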

[5] = qHTS of pediatric cancer cell lines to identify multiple opportunities for drug repurposing: Primary screen for SK-N-MC cells (AID 1347093); note: potency is the fitted concentration of half-maximal effect
Summary of the method: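 Metabolically active cells were quantified by ATP-dependent luminescence (CellTiter-Glo, 15 min at room temperature) following 48 h treatment. Cells had been plated at 500-1,000 per well and settled for 5 h beforehand.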

[6] = qHTS of pediatric cancer cell lines to identify multiple opportunities for drug repurposing: Primary screen for BT-37 cells (AID 1347094); note: potency is the fitted concentration of half-maximal effect
Summary of the method: (§2)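 ATP-based luminescence (CellTiter-Glo) quantifies viability after a 48-hour exposure. Compounds are dosed across 8 or 11 final concentrations; DMSO and 2.3 µM bortezomib serve as controls.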

[7] = qHTS of pediatric cancer cell lines to identify multiple opportunities for drug repurposing: Primary screen for NB-EBc1 cells (AID 1347095); note: potency is the fitted concentration of half-maximal effect
Summary of the method: as §2

[8] = qHTS of pediatric cancer cell lines to identify multiple opportunities for drug repurposing: Primary screen for U-2 OS cells (AID 1347096); note: nearly all actives have a fitted effect of over 50% in size; note: potency is the fitted concentration of half-maximal effect
Summary of the method: (§3)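 Viability after 48 h compound treatment at 37C, 500-1,000 cells/well, read as ATP luminescence with CellTiter-Glo. Primary screens used 11-point (MIPE, 0.78 nM-46 µM) or 8-point (NPC, 0.59 nM-46 µM) final concentrations; follow-up screens used 11-point dilutions.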

[9] = qHTS of pediatric cancer cell lines to identify multiple opportunities for drug repurposing: Primary screen for Saos-2 cells (AID 1347097); note: nearly all actives have a fitted effect of over 40% in size; note: potency is the fitted concentration of half-maximal effect
Summary of the method: as §2

[10] = qHTS of pediatric cancer cell lines to identify multiple opportunities for drug repurposing: Primary screen for NB1643 cells (AID 1347099); note: nearly all actives have a fitted effect of over 50% in size; note: potency is the fitted concentration of half-maximal effect
Summary of the method: as §2

[11] = qHTS of pediatric cancer cell lines to identify multiple opportunities for drug repurposing: Primary screen for LAN-5 cells (AID 1347100); note: potency is the fitted concentration of half-maximal effect
Summary of the method: as §3

[12] = qHTS of pediatric cancer cell lines to identify multiple opportunities for drug repurposing: Primary screen for BT-12 cells (AID 1347101); note: nearly all actives have a fitted effect of over 25% in size; note: potency is the fitted concentration of half-maximal effect
Summary of the method: (§4)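 Cells (500-1,000/well) rested 5 h, then received compounds for 48 h; metabolically active cells were measured by CellTiter-Glo luminescence. Final concentrations spanned up to 46 µM (MIPE, 11-point) or 0.59 nM-46 µM (NPC, 8-point) in primary screens, 11-point in follow-ups.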

[13] = qHTS of pediatric cancer cell lines to identify multiple opportunities for drug repurposing: Primary screen for OHS-50 cells (AID 1347103); note: nearly all actives have a fitted effect of over 40% in size; note: potency is the fitted concentration of half-maximal effect
Summary of the method: as §4

[14] = qHTS of pediatric cancer cell lines to identify multiple opportunities for drug repurposing: Primary screen for RD cells (AID 1347104); note: nearly all actives have a fitted effect of over 55% in size; note: potency is the fitted concentration of half-maximal effect
Summary of the method: as §2

[15] = qHTS of pediatric cancer cell lines to identify multiple opportunities for drug repurposing: Primary screen for SK-N-SH cells (AID 1347098); note: nearly all actives have a fitted effect of over 65% in size; note: potency is the fitted concentration of half-maximal effect
Summary of the method: as §4

[16] = qHTS of pediatric cancer cell lines to identify multiple opportunities for drug repurposing: Primary screen for Rh18 cells (AID 1347102); note: nearly all actives have a fitted effect of over 65% in size; note: potency is the fitted concentration of half-maximal effect
Summary of the method: as §3

[17] = qHTS of pediatric cancer cell lines to identify multiple opportunities for drug repurposing: Primary screen for control Hh wild type fibroblast cells (AID 1347106);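 note: series mostly up to about 46 µM; a drop in luminescence marks cytotoxicity and a rise apparent proliferation; nearly all actives have a fitted effect of over 55% in size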
Summary of the method: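 Cells (500-1,000/well) in growth media were settled 5 h at 37 degrees C, then given compounds for 48 h. Viability was read as CellTiter-Glo luminescence. Primary runs used MIPE at 11 points (0.78 nM-46 µM) and NPC at 8 points (0.59 nM-46 µM); follow-ups used 11 points.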

[18] = qHTS of pediatric cancer cell lines to identify multiple opportunities for drug repurposing: Primary screen for MG 63 (6-TG R) cells (AID 1347105); note: nearly all actives have a fitted effect of over 50% in size; note: potency is the fitted concentration of half-maximal effect
Summary of the method: as §2

| Compound | Potency [1] | Potency [2] | Potency [3] | Potency [4] | Potency [5] | Potency [6] | Potency [7] | Potency [8] | Potency [9] | Potency [10] | Potency [11] | Potency [12] | Potency [13] | Potency [14] | Potency [15] | Potency [16] | Potency [17] | Potency [18] |
| --- | --- | --- | --- | --- | --- | --- | --- | --- | --- | --- | --- | --- | --- | --- | --- | --- | --- | --- |
| CCC1=C[C@@H]2CN(C1)Cc1c([nH]c3ccccc13)[C@@](C(=O)OC)(c1cc3c(cc1OC)N(C)[C@@H]1[C@@](O)(C(=O)OC)[C@H](OC(C)=O)[C@]4(CC)C=CCN5CC[C@]31[C@@H]54)C2 | 104 nM (active) | 187 nM (active) | 33.2 nM (active) | 9.3 nM (active) | 8.3 nM (active) | 43.2 nM (active) | 235 nM (active) | inactive | 16.6 nM (active) | 59 nM (active) | 9.3 nM (active) | 76.9 nM (active) | 43.2 nM (active) | 18.7 nM (active) | – | – | – | – |
| C=CCn1c(=O)c2cnc(Nc3ccc(N4CCN(C)CC4)cc3)nc2n1-c1cccc(C(C)(C)O)n1 | 2620 nM (active) | 372 nM (active) | 166 nM (active) | 74.3 nM (active) | 83.3 nM (active) | 611 nM (active) | 209 nM (active) | 3720 nM (active) | 1050 nM (active) | 187 nM (active) | – | 7690 nM (active) | 306 nM (active) | 418 nM (active) | 681 nM (active) | 7430 nM (active) | inactive | – |
| Clc1cccc(-n2nnnc2NCc2ccccc2Oc2ccccn2)c1Cl | inactive | inactive | inactive | inactive | inactive | inactive | inactive | inactive | inactive | inactive | inactive | – | – | inactive | inactive | inactive | inactive | inactive |
| COc1c(N2C[C@@H]3CCCN[C@H]3C2)c(F)cc2c(=O)c(C(=O)O)cn(C3CC3)c12 | inactive | inactive | inactive | inactive | inactive | inactive | inactive | inactive | inactive | inactive | inactive | inactive | inactive | inactive | inactive | inactive | inactive | inactive |
| CC(=O)OCCN1C(=O)c2c(C)nc3ccc(S(=O)(=O)N4CCOCC4)cc3c2C1=O | inactive | inactive | inactive | 7430 nM (active) | 20900 nM (active) | 5440 nM (active) | inactive | inactive | inactive | – | – | 10900 nM (active) | 24300 nM (active) | – | inactive | inactive | inactive | inactive |
| Cc1cc(Nc2cc(NC(=O)c3c(Cl)cccc3Cl)ccn2)nc(N)n1 | 930 nM (active) | 1480 nM (active) | 590 nM (active) | 1180 nM (active) | 132 nM (active) | 544 nM (active) | 332 nM (active) | 18700 nM (active) | 1050 nM (active) | 11800 nM (active) | 1870 nM (active) | 544 nM (active) | 8630 nM (active) | 935 nM (active) | 6070 nM (active) | – | – | 11800 nM (active) |
| NC(=O)Nc1cc(-c2cccc(F)c2)sc1C(=O)N[C@H]1CCCNC1 | 2340 nM (active) | 1870 nM (active) | 235 nM (active) | 187 nM (active) | 37.2 nM (active) | 485 nM (active) | 296 nM (active) | 935 nM (active) | 1320 nM (active) | 526 nM (active) | – | – | 172 nM (active) | 3720 nM (active) | 1710 nM (active) | 13200 nM (active) | – | 7430 nM (active) |
| O=C(Cc1ccc(-c2ccc(OCCN3CCOCC3)cc2)cn1)NCc1ccccc1 | 117 nM (active) | 37.2 nM (active) | 18.7 nM (active) | 23.5 nM (active) | 26.4 nM (active) | 68.5 nM (active) | 14.8 nM (active) | 3720 nM (active) | 14.8 nM (active) | 83.3 nM (active) | – | 38.5 nM (active) | 30.6 nM (active) | 52.6 nM (active) | 6810 nM (active) | 13200 nM (active) | – | 23.5 nM (active) |
| CC1COC2(CCN(c3nc(=O)c4cc(C(F)(F)F)cc([N+](=O)[O-])c4s3)CC2)O1 (centres undefined) | inactive | inactive | inactive | inactive | inactive | inactive | inactive | inactive | inactive | inactive | inactive | inactive | – | inactive | inactive | inactive | – | inactive |
| CCCCCCCCCC(=O)N[C@@H](Cc1c[nH]c2ccccc12)C(=O)N[C@H](CC(N)=O)C(=O)N[C@@H](CC(=O)O)C(=O)N[C@@H]1C(=O)NCC(=O)N[C@@H](CCCN)C(=O)N[C@@H](CC(=O)O)C(=O)N[C@H](C)C(=O)N[C@@H](CC(=O)O)C(=O)NCC(=O)N[C@H](CO)C(=O)N[C@@H]([C@@H](C)CC(=O)O)C(=O)N[C@@H](CC(=O)c2ccccc2N)C(=O)O[C@@H]1C | inactive | inactive | inactive | inactive | inactive | inactive | inactive | inactive | inactive | inactive | inactive | inactive | inactive | inactive | inactive | inactive | – | inactive |
